Screens as filed in PubChem.
TRb SRC2 PPI: TRbeta-SRC2 interaction inhibition; P10828; 280,000 compounds, 0.065% hits; Potency, µM (doses to about 106 µM), most hits filed as inhibitors; TRbeta-SRC2 peptide binding, fluorescence polarization; receptor liganded with 1 µM T3; note: nearly all actives have a fitted effect of over 50% in size
Target sequence (P10828 whole entry, looked up): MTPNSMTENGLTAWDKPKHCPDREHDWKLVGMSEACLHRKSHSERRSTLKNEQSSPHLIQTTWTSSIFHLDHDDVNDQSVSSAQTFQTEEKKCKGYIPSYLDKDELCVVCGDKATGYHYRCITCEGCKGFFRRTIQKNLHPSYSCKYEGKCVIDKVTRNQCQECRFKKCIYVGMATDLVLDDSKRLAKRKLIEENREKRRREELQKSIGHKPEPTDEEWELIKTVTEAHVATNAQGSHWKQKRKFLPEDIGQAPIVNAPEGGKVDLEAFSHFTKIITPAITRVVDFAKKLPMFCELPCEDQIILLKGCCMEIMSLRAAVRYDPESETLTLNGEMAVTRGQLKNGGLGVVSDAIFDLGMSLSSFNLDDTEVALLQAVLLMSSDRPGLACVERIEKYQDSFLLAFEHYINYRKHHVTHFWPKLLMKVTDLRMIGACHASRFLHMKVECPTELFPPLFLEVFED
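Binding of a 20-amino-acid Texas Red SRC2 peptide (20 nM) to TRb ligand-binding domain (0.6 uM) with agonist T3 at 1 uM was followed by fluorescence polarization after a 5 hr room-temperature incubation.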
NPSR antagonist: neuropeptide S receptor (human) antagonism, cAMP; AID 1461; Potency, µM (highest dose often 38.3 µM), most hits filed as inhibitors; Q6W5P4; 220,000 compounds, 1% hits; CHO-NPSR cells, cAMP TR-FRET, antagonist mode; note: nearly all actives have a fitted effect of over 50% in size
TR SRC2 fluor cs: alters Texas Red total fluorescence, flagging assay interference | TRb/SRC2 Texas Red total fluorescence interference | Potency, µM (top dose mostly 106 µM) | 280,000 compounds, 0.29% hits; active = well fitted curve in either direction with a large enough effect; inconclusive = small, poorly fitted or top-dose-only effect
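Flags fluorescent or light-absorbing compounds by total fluorescence, S + 2P, at 555 nm excitation and 632 nm emission. Mixture: 20 nM Texas Red SRC2 peptide, 0.6 uM human TRb LBD, 1 uM T3, 5% DMSO; compound exposure 5 h at ambient temperature.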
TCR act: activators of T cell receptors | 330,000 tested, under 10 active | primary human leukocytes, anti-CD3, IL-2 HTRF, 48 h | Potency, µM (top dose mostly 9.22 µM), hits mostly activators | AID 504894
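Human primary leukocytes + a-CD3 beads + cpd, 48 hr; IL-2 in supernatant by HTRF (ex 320nm / em 665nm). No co-stimulatory signal supplied.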
TSHR antagonist: antagonists of human thyroid stimulating hormone receptor; 330,000 compounds, 0.2% hits; activity change, negative = inhibition, % at 11.5 µM; P16473; TSHR-expressing cells, TSH-stimulated cAMP HTRF, 2 h; hits give low values;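 active = activity change below a set negative limit, meaning inhibition stronger than a set level, cut at about -70% in these data; inconclusive = activity change between two set negative limits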
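Cell-based HTRF cAMP assay; TSHR cells + compound, TSH EC80 (4nM final), 2 h, 37 deg C. Lysis with anti-cAMP cryptate and cAMP-d2, 30 min RT, read 665/620 nm.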
FBPA coupling cs: inhibits coupling enzyme system, counter-screen for aldolase hits; coupling enzyme system counterscreen, AmpLite Red fluorescence; 290,000 compounds, 0.67% hits; AID 2472; activity change, negative = inhibition, % at 58.2 µM, hits read low; in the data active = activity change below about -30%
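Counterscreen of the coupled detection system alone, without aldolase: glyceraldehyde-3-phosphate coupling enzymes plus AmpLite Red readout. Compounds at 57.5 uM final, 10 min RT preincubation, 20 min RT reaction, fluorescence 525/598 nm.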
A number is an active result; 0 = inactive; ? = inconclusive; - = not tested or not shown; ! = repeats disagree; [ ] = dose if it differs, or a comment. Only some compounds are listed: those with a hit (about 1% of all), similar ones and a draw of the others. Unless noted, calls come from the whole dose curve; as a rule, active = well fitted curve in the direction sought with a large enough effect; inconclusive = small, poorly fitted or top-dose-only effect, or another doubt; inactive = no such curve, though single readings can be large; an effect the other way counts as inactive or inconclusive.

SMILES	TRb SRC2 PPI	NPSR antagonist	TR SRC2 fluor cs	TCR act	TSHR antagonist	FBPA coupling cs
O=C(CCC(=O)Nc1ccc(Cl)cc1)N/N=C/c1ccc2c(c1)OCO2	-	-	-	0	-72	-
N[C@H](Cc1ccc(O)c(O)c1)C(=O)O	0	0	28µM![quencher]	-	-	-
Cc1cccc(-c2nc(S(=O)(=O)c3ccccc3)c(N3CCN(c4ccccc4)CC3)o2)c1	0	-	0	-	-	-
CC(C)NC(=O)COc1coc(CN2CCN(c3ccccc3F)CC2)cc1=O	-	-	-	0	-124	0
Cc1nc2ccccc2c(=O)n1/N=C/c1ccc2ccccc2c1O	0	0	0	0	0	-32.2
Cc1ccc(NC(=O)CSc2nccn2-c2ccccc2)cc1	0	-	0	-	-	-
CCOC(=O)CS(=O)(=O)c1nc(-c2ccc(F)cc2)cc(C(F)(F)F)n1	0	?	0	0	0	0
COc1ccc(-c2cc3c(=O)n(CC(=O)NCc4cccnc4)nc(C)n3n2)cc1	-	-	-	0	-139	0
C1CCC(C(CC2CCCCN2)C2CCCCC2)CC1 (configuration not stated)	0	13µM	0	0	0	0
COc1ccc(NC(=S)Nc2ccc3nsnc3c2)cc1	0	0	0	0	0	-41
O=c1c(O)c(-c2ccc(O)cc2)oc2cc(O)cc(O)c12	0	-	0	0	-	0
CCc1ccc2occ(CC(=O)Nc3c(C(=O)Nc4ccc(Cl)cc4)oc4ccccc34)c2c1	0	-	?	-	-	-
O=C(/C=C/c1ccc(O)c(O)c1)O[C@@H](C(=O)O)[C@@H](OC(=O)/C=C/c1ccc(O)c(O)c1)C(=O)O	0	-	0	-	-	-
CC1=C(C(=O)Nc2ccccc2)C(c2ccccc2[N+](=O)[O-])NC(=O)N1 (configuration not stated)	0	0	0	0	0	0
CC(=O)c1c(C)c([N+](=O)[O-])c(C(C)(C)C)c([N+](=O)[O-])c1C	0	-	0	-	-	-
Cc1ccc2c(=O)cc(C(=O)Nc3ccc(S(=O)(=O)Nc4onc(C)c4C)cc3)oc2c1	0	-	?	0	0	0
COc1cccc(NC(=O)Cn2nnc(C(=O)NCc3cccs3)c2N)c1	0	-	0	0	0	0
Cc1nc2c(C(=O)NCc3ccc4c(c3)OCO4)cnn2c(C)c1Cc1ccc(F)cc1Cl	0	10µM	0	0	0	0
N#CC1=C(N)OC2=C(C(=O)CCC2)C1c1ccccc1 (configuration not stated)	0	0	0	0	0	0
C=Cc1c(C)/c2[n-]/c1=C\c1[n-]c(c(CC)c1C)/C=c1\[n-]c3c(c1C)C(=O)C(C(=O)[O-])C=3c1[n-]c(c(C)c1CCC(=O)[O-])\C=2.[Cu].[Na+].[Na+] (configuration not stated)	45µM	-	25µM[quencher]	-	-	0
Cc1ccc(C2=NOC(=O)/C2=C\C=C\c2ccccc2)cc1	0	10µM	0	0	0	0
Cc1ccc(NC(=O)CCCCCCCCCCC2COCCO2)c(C)c1 (configuration not stated)	?	0	0.0251µM[quencher]	0	0	0
Cc1ccc(/C=C2\Oc3c(ccc(O)c3CN3CCN(CCO)CC3)C2=O)cc1	0	10µM	0	0	0	0
CN(C)c1ccc(C(CNS(=O)(=O)c2ccc(Br)cc2)N2CCOCC2)cc1 (configuration not stated)	0	-	0	-	-	-
CCOC(=O)CCS(=O)(=O)c1nc(-c2ccccc2)cc(C(F)(F)F)n1	0	7.94µM	0	0	?	0
SMILES	TRb SRC2 PPI	NPSR antagonist	TR SRC2 fluor cs	TCR act	TSHR antagonist	FBPA coupling cs
Cc1ccc(C(=O)n2nc(C)c(S(=O)(=O)N3CCCCCC3)c2C)cc1	0	-	0	-	-	-
S=C(Nc1cccnc1)Nc1cccc2cnccc12	0	0	0	0	0	-37
CC(=O)N(C1=C(N2CCOCC2)C(=O)c2ccccc2C1=O)c1ccc(C(=O)O)cc1	0	0[7.67 µM]	0	0	0	-54
COc1ccc(NC(=O)CSc2nnc(-c3ccco3)c(-c3ccco3)n2)cc1OC	-	-	-	0	0	0
COc1ccc(Cl)cc1-c1n[nH]c(=S)o1	0	6.3µM	0	0	0	0
COC(=O)c1c(NS(=O)(=O)c2ccccc2)csc1C	0	0	0	0	0	-34
Cc1cc(SCC(=O)N/N=C/c2ccc(O)c(O)c2O)c(C)cc1Br	0	0	0	0	0	-31.8
O=C(N/N=C/c1ccc(-c2ccccc2[N+](=O)[O-])o1)c1cncc(Br)c1	0	0	0	0	0	0
CCOCCCNC(=O)NC(C)c1c(-n2cccc2)sc2c1CCN(CC)C2 (configuration not stated)	0	-	?	-	-	-
CSc1ccc(CCNC(=O)NCc2noc3ccccc23)cc1	0	-	0	-	-	-
CSc1ccc(C2C(C#N)=C(N)Oc3c2ccc(=O)c2c(C)oc(C)c32)cc1 (configuration not stated)	0	0	0	0	0	-36
CC(C)c1ccc(/C=C2\Oc3c(ccc(O)c3CN3CCN(C)CC3)C2=O)cc1	0	10µM	0	0	0	0
CCOc1ccc(C2=NC(c3cccs3)=Nc3ccc(C(C)C)cc3N2)cc1	0	-	0	-	-	-
CCN(CC(=O)NCc1ccc(F)cc1)C(=O)/C=C/c1cccs1	0	0	0	0	0	0
Cc1cccc(N2CCN(C(=O)C3CCN(S(=O)(=O)c4cn(C)cn4)CC3)CC2)c1C	0	-	0	-	-	-
COc1cc(C2C(C(=O)N3CCOCC3)=C(C)NC3=C2C(=O)CCC3)ccc1OC(C)=O (configuration not stated)	0	0	0	0	0	-33
CC(=O)O[C@]1(C(C)=O)CC[C@H]2C3C=C(Cl)C4=CC(=O)[C@@H]5C[C@H]5[C@]4(C)C3CC[C@@]21C (some centres not stated)	0	13µM	0	-	-	-
COc1ccc(-c2ccc(NS(=O)(=O)c3ccc(OC)c(OC)c3)cc2)nn1	0	-	0	-	-	-
COCCN=c1scc(-c2ccco2)n1/N=C/c1ccc(O)c(O)c1O	0	0	0	0	0	-51
O=C(c1ccccc1)c1ccc(N2CCOCC2)cc1	-	-	-	0	-	-
COc1ccc(C2c3c(ncn(CCCO)c3=N)Oc3ccc4ccccc4c32)cc1 (configuration not stated)	0	?	0	0	0	0
O=C(c1ccc(S(=O)(=O)N2CCCC2)cc1)N1CCC(CN2C(=O)c3cccc4cccc(c34)C2=O)CC1	0	10µM	0	0	0	0
O=C(NC1CCOc2ccccc21)c1ccccn1 (configuration not stated)	-	-	-	0	-92	0
